Inconclusive results are not listed. Active and inactive are the calls of the source. Unless noted, the call rests on the fitted dose curve.
Legend:
[1] = Nuclear factor erythroid 2-related factor 2/antioxidant responsive element (Nrf2/ARE) small molecule agonists: qHTS cell viability counter screen in human keratinocytes (AID 1919968; active means well fitted curve in the direction sought with a large enough effect in the repeat runs; an effect the other way counts as inactive or inconclusive; further: nearly all actives have a fitted effect of over 55% in size)
Method in brief: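 Seed 1,500 KeratinoSens cells per well, then incubate 5 h at 37 C/5% CO2. Add compounds in DMSO and incubate 23 h. Add CellTiter-Fluor, wait 1 h and read fluorescence.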

[2] = Nuclear factor erythroid 2-related factor 2/antioxidant responsive element (Nrf2/ARE) small molecule agonists: luciferase reporter gene qHTS assay in human keratinocytes (AID 1919969); further: nearly all actives have a fitted effect of over 35% in size
[3] = target: Gonadotropin-releasing hormone receptor (Homo sapiens) (UniProt P30968); test: Human gonadotropin-releasing hormone receptor (GnRHR) small molecule agonists, calcium flux assay in GnRHR-HEK293 cells (AID 1920063); further: nearly all actives have a fitted effect of over 35% in size
Method in brief: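 Cells: HEK293 stably expressing human GnRHR. Steps: overnight (18 h) culture, 1 h calcium dye loading at 37 C, compound addition, kinetic fluorescence read at 480/540 nm. Each compound tested at 15 concentrations in triplicate.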

[4] = target: KiSS-1 receptor (Homo sapiens) (UniProt Q969F8); test: Human kisspeptin (KISS1R) small molecule agonists, calcium flux assay in KISS1R-HEK293 cells (AID 1920064; active means well fitted curve in the direction sought with a large enough effect in the repeat runs; an effect the other way counts as inactive or inconclusive)
Method in brief: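 Cells plated and incubated 18 h; dye added, 1 h at 37 C; compounds in DMSO pinned in; signal read at 480/540 nm every second for 3 min. Each compound tested at 15 concentrations in triplicate.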

[5] = G protein-coupled receptor (GPCR) small molecule agonists, calcium flux assay: HEK293 wild type cell line counter screen (AID 1920065)
Method in brief: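 Counter-screen of the Tox21 10K library for non-specific calcium release: dye-loaded cells received compounds in DMSO and were monitored by kinetic fluorescence (480/540 nm, 3 min). Fifteen concentrations, run in triplicate.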

[6] = p53 small molecule agonists, cell-based qHTS assay with human liver microsomes (AID 1963577);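 further: p53 response element beta-lactamase reporter cells with liver microsomes plus NADPH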
Method in brief: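 p53RE-bla cells; 5 h settle, 37 C/5% CO2; cpd + HLM 0.5 mg/mL + NADPH 0.5 mg/mL (final); 16 h 37 C; LiveBLAzer 2 h RT dark; fluorescence readout.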

[7] = p53 small molecule agonists, cell-based qHTS assay with rat liver microsomes (AID 1963578)
Method in brief: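 Rat liver microsome activation: microsomes 0.5 mg/mL, NADPH 0.5 mg/mL final; p53RE-bla cells, 16 h 37 C; LiveBLAzer readout, 2 h RT dark.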

[8] = p53 small molecule agonists, cell-based qHTS assay with human liver microsomes: qHTS cell viability counter screen (AID 1963579); further: nearly all actives have a fitted effect of over 45% in size
Method in brief: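 Luminescent CellTiter-Glo read-out, 30 min at room temperature, gauged cytotoxicity in p53RE-bla cells exposed 16 h at 37 C to DMSO-dissolved compounds with metabolic activation by human liver microsomes and NADPH, each 0.5 mg/mL final.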

[9] = p53 small molecule agonists, cell-based qHTS assay with rat liver microsomes: qHTS cell viability counter screen (AID 1963580); further: nearly all actives have a fitted effect of over 45% in size
Method in brief: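 p53RE-bla HCT-116 cells (4,000/well) rested 5 h at 37 C, then given Tox21 compounds in DMSO with rat liver microsomes (0.5 mg/mL final) plus NADPH (0.5 mg/mL final) for 16 h at 37 C. Viability read by CellTiter-Glo luminescence after 30 min at room temperature.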

[10] = p53 small molecule agonists, cell-based qHTS assay: qHTS cell viability counter screen (AID 1963581); further: nearly all actives have a fitted effect of over 45% in size
Method in brief: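 Cells: HCT-116 with p53 response element-driven beta-lactamase. Treatment: 16 h, 37 C, compounds in DMSO. Read: CellTiter-Glo luminescence after 30 min RT.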

[11] = p53 small molecule agonists, cell-based qHTS assay (AID 1963582; active means well fitted activation curve with a large enough effect in the signal ratio in the repeat runs, not every such curve was filed as active; the % refers to the signal ratio)
Method in brief: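 Quantitative HTS in p53RE-bla cells: after a 5 h settling period, compounds delivered in DMSO were left on cells for 16 h at 37 C, and reporter induction was measured as fluorescence following 2 h substrate loading.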

[12] = target: 5-hydroxytryptamine receptor 2A (Homo sapiens) (UniProt P28223); test: 5-hydroxytryptamine receptor 2A (HTR2A) small molecule antagonists, cell-based qHTS assay (AID 1963586); further: nearly all actives have a fitted effect of over 45% in size
Method in brief: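 Antagonist-mode intracellular calcium assay: DOI (4 nM) added after 5 min compound pre-incubation at room temperature to dye-loaded HTR2A-CHO cells. Fluorescence followed for 3 min, sampled every second.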

[13] = target: 5-hydroxytryptamine receptor 2A (Homo sapiens) (UniProt P28223); test: 5-hydroxytryptamine receptor 2A (HTR2A) small molecule agonists, cell-based qHTS assay (AID 1963587); further: nearly all actives have a fitted effect of over 30% in size
Method in brief: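 HTR2A-CHO cells, plated 18 h at 37 C/5% CO2, dye-loaded 1 h at 37 C; compounds in DMSO added by pin tool (agonist mode). Intracellular calcium flux read as kinetic fluorescence on FDSS over 2 min at 1 s intervals.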

[14] = target: Muscarinic acetylcholine receptor M1 (Homo sapiens) (UniProt P11229); test: Cholinergic receptor muscarinic 1 (CHRM1) small molecule antagonists, cell-based qHTS assay (AID 1963588); further: nearly all actives have a fitted effect of over 40% in size
Method in brief: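 CHRM1-CHO calcium-flux assay, antagonist mode. Cells were seeded 18 h, dye-loaded 1 h at 37 C and given compound for 5 min at RT, then acetylcholine was added at 50nM. FDSS fluorescence was read 3 min; 15 concentrations, three runs.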

[15] = target: Muscarinic acetylcholine receptor M1 (Homo sapiens) (UniProt P11229); test: Cholinergic receptor muscarinic 1 (CHRM1) small molecule agonists, cell-based qHTS assay (AID 1963589); further: nearly all actives have a fitted effect of over 35% in size
Method in brief: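 Agonist-mode qHTS in CHO cells stably carrying human muscarinic M1. Intracellular calcium is tracked by fluorescence every second after compound transfer; each compound runs at 15 concentrations in three independent runs.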

[16] = cAMP Responsive Elements (CRE) small molecule agonists, cell-based qHTS assay (AID 1963590)
Method in brief: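 Agonist mode qHTS in CRE-bla HEK 293T cells: compounds dosed from DMSO for 3 h at 37 C/5% CO2, followed by LiveBLAzer B/G FRET substrate for 2 h at room temperature.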

[17] = cAMP Responsive Elements (CRE) small molecule antagonists, cell-based qHTS assay (AID 1963591; active means well fitted inhibition curve with a large enough effect in the signal ratio in the repeat runs, not every such curve was filed as active; the % refers to the signal ratio)
Method in brief: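 Antagonist mode: test compounds are co-incubated with the adenylyl cyclase activator NKH477 (0.25 uM final) on CRE-bla HEK293T cells for 3 h at 37 °C, followed by LiveBLAzer substrate loading.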

[18] = target: Beta-2 adrenergic receptor (Homo sapiens) (UniProt P07550); test: Adrenergic beta2 receptor (ADRB2) small molecule antagonists, cell-based qHTS assay (AID 1963592); further: series mostly up to about 92 µM; nearly all actives have a fitted effect of over 50% in size
Method in brief: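 Cells (CHO, stable ADRB2 overexpression) incubated 18-20hr at 37C; compounds added from DMSO; agonist mix (1nM isoproterenol, 100uM IBMX, 25uM Ro-20-1724) added; 0.5hr RT; d2-cAMP and anti-cAMP-cryptate added; 1hr RT; 665/615 nm read.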

[19] = target: D(2) dopamine receptor (Homo sapiens) (UniProt P14416); test: Dopamine D2 receptor (DRD2) small molecule agonists, cell-based qHTS assay (AID 1963594); further: nearly all actives have a fitted effect of over 35% in size
Method in brief: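 HEK293 cells stably expressing DRD2 were cultured 24 h at 37 C, then given Ro20-1724 (0.1 mM final) and compounds for 10 min at room temperature. NKH477 (200nM) was then added for 30 min. cAMP was read by HTRF.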

[20] = target: D(2) dopamine receptor (Homo sapiens) (UniProt P14416); test: Dopamine D2 receptor (DRD2) small molecule antagonists, cell-based qHTS assay (AID 1963595; active means well fitted inhibition curve with a large enough effect in the signal ratio in the repeat runs, with a control signal flat; the % refers to the signal ratio)
Method in brief: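 HTRF cAMP read-out at 665 and 620 nm emission (340 nm excitation). Antagonist mode: compounds were tested against 12 nM quinpirole in DRD2-HEK293 cells, with 200 nM NKH477 raising cAMP and 0.1 mM Ro20-1724 blocking its breakdown.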

Measured: Potency

Chain of 5-hydroxytryptamine receptor 2A (Homo sapiens) (P28223 whole entry, looked up): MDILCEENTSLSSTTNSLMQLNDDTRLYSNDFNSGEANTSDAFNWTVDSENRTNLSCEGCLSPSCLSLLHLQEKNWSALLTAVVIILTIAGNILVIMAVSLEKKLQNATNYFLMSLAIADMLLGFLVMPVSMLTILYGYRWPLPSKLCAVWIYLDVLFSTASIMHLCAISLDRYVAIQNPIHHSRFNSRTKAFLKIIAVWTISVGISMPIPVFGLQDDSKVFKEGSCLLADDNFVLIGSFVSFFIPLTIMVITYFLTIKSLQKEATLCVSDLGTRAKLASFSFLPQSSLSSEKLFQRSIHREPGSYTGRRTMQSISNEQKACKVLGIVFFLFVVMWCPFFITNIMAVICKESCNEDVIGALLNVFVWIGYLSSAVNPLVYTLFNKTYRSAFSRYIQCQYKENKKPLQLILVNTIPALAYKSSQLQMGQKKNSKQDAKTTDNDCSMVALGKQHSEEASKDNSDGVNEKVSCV
Chain of Muscarinic acetylcholine receptor M1 (Homo sapiens) (P11229 whole entry, looked up): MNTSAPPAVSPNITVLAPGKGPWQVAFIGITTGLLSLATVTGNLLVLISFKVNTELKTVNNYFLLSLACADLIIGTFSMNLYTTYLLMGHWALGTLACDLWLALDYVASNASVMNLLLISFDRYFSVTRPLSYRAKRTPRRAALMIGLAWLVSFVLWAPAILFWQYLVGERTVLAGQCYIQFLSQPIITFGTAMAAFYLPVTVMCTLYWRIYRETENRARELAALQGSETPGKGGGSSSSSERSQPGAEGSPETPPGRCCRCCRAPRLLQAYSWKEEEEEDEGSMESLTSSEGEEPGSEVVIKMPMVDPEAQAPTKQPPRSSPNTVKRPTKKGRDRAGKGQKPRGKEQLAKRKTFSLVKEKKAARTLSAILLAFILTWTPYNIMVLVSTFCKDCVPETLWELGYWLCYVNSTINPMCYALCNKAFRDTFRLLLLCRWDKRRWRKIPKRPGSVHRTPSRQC
Chain of KiSS-1 receptor (Homo sapiens) (Q969F8 whole entry, looked up): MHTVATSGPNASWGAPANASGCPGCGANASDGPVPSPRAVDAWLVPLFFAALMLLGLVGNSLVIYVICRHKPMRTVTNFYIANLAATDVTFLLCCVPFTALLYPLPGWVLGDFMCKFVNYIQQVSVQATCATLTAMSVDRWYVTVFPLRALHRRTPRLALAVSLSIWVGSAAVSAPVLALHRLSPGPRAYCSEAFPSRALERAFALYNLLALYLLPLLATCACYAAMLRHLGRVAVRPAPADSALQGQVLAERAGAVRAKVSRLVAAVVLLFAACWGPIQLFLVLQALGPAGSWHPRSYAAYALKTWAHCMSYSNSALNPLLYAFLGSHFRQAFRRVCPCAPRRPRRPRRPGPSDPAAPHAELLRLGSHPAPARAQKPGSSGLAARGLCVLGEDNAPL
Chain of Gonadotropin-releasing hormone receptor (Homo sapiens) (P30968 whole entry, looked up): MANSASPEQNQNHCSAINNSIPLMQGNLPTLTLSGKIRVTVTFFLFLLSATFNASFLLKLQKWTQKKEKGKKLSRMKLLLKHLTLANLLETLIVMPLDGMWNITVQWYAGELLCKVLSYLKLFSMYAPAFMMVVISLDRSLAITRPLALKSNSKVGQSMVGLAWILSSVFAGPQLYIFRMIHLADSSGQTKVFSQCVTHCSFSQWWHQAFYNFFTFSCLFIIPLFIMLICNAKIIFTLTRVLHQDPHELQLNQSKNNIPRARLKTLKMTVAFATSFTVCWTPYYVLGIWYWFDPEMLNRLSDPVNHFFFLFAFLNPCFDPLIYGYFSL
Chain of D(2) dopamine receptor (Homo sapiens) (P14416 whole entry, looked up): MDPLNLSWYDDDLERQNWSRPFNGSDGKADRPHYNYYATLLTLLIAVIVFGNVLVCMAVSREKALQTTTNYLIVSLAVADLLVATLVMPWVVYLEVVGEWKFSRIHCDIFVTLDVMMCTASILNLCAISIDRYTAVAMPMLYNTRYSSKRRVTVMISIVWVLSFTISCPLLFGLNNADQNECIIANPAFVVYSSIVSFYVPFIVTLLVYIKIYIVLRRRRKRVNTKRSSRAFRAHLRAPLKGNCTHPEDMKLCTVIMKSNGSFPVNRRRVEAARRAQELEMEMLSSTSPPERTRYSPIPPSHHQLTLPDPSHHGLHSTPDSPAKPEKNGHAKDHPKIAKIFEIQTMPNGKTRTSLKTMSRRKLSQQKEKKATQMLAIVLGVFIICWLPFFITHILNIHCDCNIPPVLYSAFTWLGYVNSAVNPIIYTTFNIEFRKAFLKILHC
Chain of Beta-2 adrenergic receptor (Homo sapiens) (P07550 whole entry, looked up): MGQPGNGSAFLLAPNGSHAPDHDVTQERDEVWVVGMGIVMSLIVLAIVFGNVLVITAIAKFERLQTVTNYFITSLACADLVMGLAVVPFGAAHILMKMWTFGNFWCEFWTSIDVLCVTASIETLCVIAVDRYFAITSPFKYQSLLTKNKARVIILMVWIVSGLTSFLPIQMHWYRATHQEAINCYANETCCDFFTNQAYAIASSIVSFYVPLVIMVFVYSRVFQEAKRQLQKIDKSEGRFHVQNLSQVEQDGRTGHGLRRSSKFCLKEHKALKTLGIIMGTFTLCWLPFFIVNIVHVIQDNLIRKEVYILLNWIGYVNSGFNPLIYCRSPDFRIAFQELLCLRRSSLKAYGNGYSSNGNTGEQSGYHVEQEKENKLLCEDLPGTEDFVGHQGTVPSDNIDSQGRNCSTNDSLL

O=C(O)CP(=O)(O)O
inactive: all assays above

CC1=CP(=O)(c2ccccc2)CC1 (stereo not drawn)
not listed: [18]
inactive: all other assays above

FC(F)OC(Cl)C(F)(F)F (stereo not drawn)
inactive: all assays above

Cc1c(C(C)C)c(=O)n(-c2ccccc2)n1C
not listed: [19]
inactive: all other assays above

CC/C=C\CCCCO
inactive: all assays above

CC(C)=CCCC(C)C=O (stereo not drawn)
inactive: all assays above
